Experimental data: PubChem BioAssay AID1159580 (chemical genetic matrix, 2015)
Several values for one entry are separate records, joined by “and”; a condition that tells them apart may be missing. Equal entries are not always repeated. The whole screen tested about 5,500 compounds, of which about 2,000 (36%) were called active. Roughly 18% stayed inconclusive and do not appear here. No stated cut-off is given here; in the data, active means normalized growth mostly below about 0.91 (no sharp cut-off); inconclusive means no clear call, values can overlap the other calls; inactive means mostly above about 0.92. The list shows a part of the results.

Experiment: chemical genetic growth profiling, strain panel (AID 1159580);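 further: tested at 20 µM; growth read once vehicle control cultures reached saturation at 30 °C; 1 = growth at the plate median or of vehicle wells; lower values mean less growth of the strain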
Conditions: S. cerevisiae deletion strains, growth OD

Measured: normalized growth

CN1C2C[C@H](OC(=O)[C@H](CO)c3ccccc3)C[C@H]1[C@@H](O)C2
inactive: locus YAL021C, strain ccr4, hits give low values 0.979 | locus YAL026C, strain drs2, hits give low values 1.04 | locus YAL030W, strain snc1, hits give low values 1.02 | locus YBL061C, strain skt5, hits give low values 1.03 | locus YBR009C, strain hhf1, hits give low values 1.01 | locus YBR021W, strain FUR4, hits give low values 0.995 | locus YBR023C, strain chs3, hits give low values 1.02 | locus YBR171W, strain sec66, hits give low values 1.01 | locus YBR229C, strain ROT2, hits give low values 1.01 | locus YBR231C, strain swc5, hits give low values 1.02 | locus YBR279W, strain paf1, hits give low values 1.02 | locus YCL011C, strain gbp2, hits give low values 1.01 | locus YCL016C, strain dcc1, hits give low values 0.998 | locus YCL029C, strain bik1, hits give low values 0.997 | locus YCL069W, strain vba3, hits give low values 1.01 | locus YCR088W, strain abp1, hits give low values 1.01 | locus YDL005C, strain med2, hits give low values 1.03 | locus YDL035C, strain GPR1, hits give low values 1.02 | locus YDL040C, strain nat1, hits give low values 1.02 | locus YDL074C, strain BRE1, hits give low values 1.01 | locus YDL101C, strain DUN1, hits give low values 1.01 | locus YDL134C, strain PPH21, hits give low values 1.01 | locus YDL185W, strain tfp1, hits give low values 0.992 | locus YDL192W, strain arf1, hits give low values 0.995 | locus YDR001C, strain nth1, hits give low values 1.02 | locus YDR069C, strain doa4, hits give low values 1.03 | locus YDR101C, strain arx1, hits give low values 1 | locus YDR137W, strain rgp1, hits give low values 1.03 | locus YDR159W, strain sac3, hits give low values 1.05 | locus YDR162C, strain NBP2, hits give low values 1.02 | locus YDR195W, strain ref2 1.01 | locus YDR297W, strain sur2, hits give low values 1.02 | locus YDR318W, strain mcm21, hits give low values 1 | locus YDR334W, strain swr1, hits give low values 1.01 | locus YDR335W, strain msn5, hits give low values 1.02 | locus YDR388W, hits give low values 1 | locus YDR392W, strain spt3, hits give low values 0.911 | locus YDR502C, strain sam2, hits give low values 1.01 | locus YEL003W, strain gim4, hits give low values 1.03 | locus YEL037C, strain rad23, hits give low values 1.01 | locus YEL061C, strain CIN8 (second series), hits give low values 1.02 | locus YEL061C, strain CIN8, hits give low values 1.01 | locus YER015W, strain faa2, hits give low values 1.01 | locus YER016W, strain bim1, hits give low values 1.03 | locus YER110C, hits give low values 1 | locus YER111C, strain swi4, hits give low values 1.02 | locus YER155C, strain BEM2 (second series), hits give low values 1.02 | locus YER155C, strain BEM2, hits give low values 1.01 | locus YER167W, strain BCK2, hits give low values 1 | locus YFR010W, strain ubp6, hits give low values 1.04 | locus YGL078C, strain dbp3, hits give low values 0.999 | locus YGL086W, strain mad1, hits give low values 0.993 | locus YGL167C, strain pmr1, hits give low values 1.02 | locus YGL173C, strain kem1, hits give low values 1.03 | locus YGL227W, strain vid30, hits give low values 1.02 | locus YGL240W, strain doc1, hits give low values 1.02 | locus YGL248W, strain PDE1, hits give low values 1.01 | locus YGL253W, strain hxk2, hits give low values 1.04 | locus YGR078C, strain PAC10, hits give low values 1.01 | locus YGR135W, strain pre9, hits give low values 1 | locus YGR229C, strain SMI1, hits give low values 1.02 | locus YGR252W, strain gcn5, hits give low values 0.955 | locus YHR013C, strain ard1, hits give low values 1.01 | locus YHR027C, strain rpn1, hits give low values 1.01 | locus YHR030C, strain SLT2, hits give low values 1.01 | locus YHR079C, strain IRE1 (second series), hits give low values 1 | locus YHR079C, strain IRE1, hits give low values 0.992 | locus YHR094C, strain hxt1, hits give low values 0.992 | locus YHR129C, strain ARP1, hits give low values 1.01 | locus YHR142W, strain chs7, hits give low values 1.03 | locus YHR200W, strain rpn10, hits give low values 1 | locus YIL066C, strain RNR3, hits give low values 1.02 | locus YIL073C, strain SPO22, hits give low values 1.01 | locus YIL125W, strain kgd1, hits give low values 0.991 | locus YIR030C, strain dcg1, hits give low values 0.99 | locus YJL092W, strain hpr5, hits give low values 1.02 | locus YJL095W, strain BCK1 (second series), hits give low values 1.01 | locus YJL095W, strain BCK1, hits give low values 1.02 and 1 | locus YJL115W, strain asf1, hits give low values 1.01 | locus YJL129C, strain trk1, hits give low values 1.02 | locus YJL134W, strain LCB3, hits give low values 1.01 | locus YJL154C, strain vps35, hits give low values 1.02 | locus YJL164C, strain tpk1, hits give low values 0.996 | locus YJL166W, strain qcr8, hits give low values 1.03 | locus YJL168C, strain set2, hits give low values 1 | locus YJL187C, strain SWE1 (second series), hits give low values 1.01 | locus YJR043C, strain POL32, hits give low values 1.03 | locus YJR066W, strain TOR1, hits give low values 0.96 | locus YJR075W, strain HOC1, hits give low values 1.01 | locus YKL009W, strain mrt4, hits give low values 1.01 | locus YKL068W, hits give low values 0.987 | locus YKL085W, strain MDH1 (second series), hits give low values 1.01 | locus YKL085W, strain MDH1, hits give low values 1.01 | locus YKL160W, strain elf1, hits give low values 1 | locus YKL190W, strain CNB1, hits give low values 1.01 | locus YKR001C, strain vps1, hits give low values 0.981 | locus YKR026C, strain gcn3, hits give low values 1.01 | locus YKR091W, strain srl3, hits give low values 1.02 | locus YLL001W, strain dnm1, hits give low values 1.02 | locus YLL026W, hits give low values 1.02 | locus YLL041C, strain sdh2, hits give low values 1.02 | locus YLR027C, strain aat2, hits give low values 1.03 | locus YLR039C, strain RIC1, hits give low values 1.03 | locus YLR058C, strain SHM2, hits give low values 1.01 | locus YLR102C, strain apc9, hits give low values 0.997 | locus YLR113W, strain HOG1, hits give low values 0.978 | locus YLR221C, strain rsa3, hits give low values 1.02 | locus YLR258W, strain gsy2, hits give low values 1.02 | locus YLR262C, strain YPT6 (second series), hits give low values 1.03 | locus YLR262C, strain YPT6, hits give low values 1.05 | locus YLR268W, strain sec22, hits give low values 0.995 | locus YLR320W, strain mms22, hits give low values 1.04 | locus YLR330W, strain CHS5, hits give low values 1.01 | locus YLR342W, strain FKS1 (second series), hits give low values 1.02 | locus YLR342W, strain FKS1, hits give low values 1.02 | locus YLR357W, strain rsc2, hits give low values 1 | locus YLR370C, strain arc18, hits give low values 1.01 | locus YLR371W, strain rom2, hits give low values 0.989 | locus YLR384C, strain iki3, hits give low values 1.02 | locus YLR418C, strain cdc73, hits give low values 0.991 | locus YML016C, strain PPZ1, hits give low values 1.01 | locus YML032C, strain rad52, hits give low values 0.99 | locus YML120C, strain ndi1, hits give low values 1 | locus YML124C, strain tub3, hits give low values 1 | locus YMR058W, strain fet3, hits give low values 1.03 | locus YMR078C, strain ctf18, hits give low values 0.999 | locus YMR125W, strain sto1, hits give low values 0.983 | locus YMR129W, hits give low values 1.02 | locus YMR205C, strain PFK2, hits give low values 1.04 | locus YMR223W, strain ubp8, hits give low values 1.02 | locus YMR231W, strain pep5, hits give low values 1.01 | locus YMR263W, strain SAP30, hits give low values 1.01 | locus YMR307W, strain GAS1, hits give low values 0.97 | locus YNL067W, strain RPL9B, hits give low values 1.01 | locus YNL071W, strain lat1, hits give low values 1.02 | locus YNL183C, strain NPR1, hits give low values 0.96 | locus YNL209W, strain ssb2, hits give low values 1.04 | locus YNL233W, strain BNI4, hits give low values 0.992 | locus YNL248C, strain rpa49, hits give low values 0.941 | locus YNL250W, strain rad50, hits give low values 1 | locus YNL271C, strain bni1, hits give low values 0.99 | locus YNL298W, strain CLA4, hits give low values 1.02 | locus YNL307C, strain MCK1, hits give low values 0.995 | locus YNL322C, strain KRE1 (second series), hits give low values 1.01 | locus YNR049C, strain mso1, hits give low values 1.01 | locus YNR052C, strain pop2, hits give low values 0.992 | locus YOL006C, strain TOP1, hits give low values 0.998 | locus YOL012C, strain htz1 0.77 | locus YOL147C, strain pex11, hits give low values 1 | locus YOR001W, strain rrp6, hits give low values 1.04 | locus YOR061W, strain CKA2, hits give low values 1.01 | locus YOR069W, strain VPS5, hits give low values 1.01 | locus YOR070C, strain gyp1, hits give low values 1.03 | locus YOR080W, strain dia2, hits give low values 1.02 | locus YOR083W, strain WHI5, hits give low values 1.01 | locus YOR106W, strain vam3, hits give low values 0.994 | locus YOR136W, strain idh2, hits give low values 0.992 | locus YOR144C, strain elg1, hits give low values 0.997 | locus YOR184W, strain ser1, hits give low values 1.02 | locus YOR231W, strain MKK1, hits give low values 0.99 | locus YOR265W, strain rbl2, hits give low values 1.01 | locus YOR270C, strain vph1, hits give low values 1.07 | locus YOR290C, strain snf2, hits give low values 0.969 | locus YOR316C, strain cot1, hits give low values 1 | locus YPL051W, strain arl3, hits give low values 1 | locus YPL078C, strain atp4, hits give low values 0.984 | locus YPL106C, strain sse1, hits give low values 1.01 | locus YPL240C, strain hsp82, hits give low values 1.02 | locus YPL256C, strain CLN2, hits give low values 1 | locus YPR119W, strain clb2, hits give low values 1 | locus YPR141C, strain kar3, hits give low values 0.995 | locus YPR163C, strain tif3, hits give low values 1.02 | locus YPR167C, strain met16, hits give low values 1 | strain wtn01, hits give low values 0.986
